Only some compounds are listed: those with a hit (about 19% of all), similar ones and a draw of the others.
KB-3-1 cytotox = kills parental KB-3-1 adenocarcinoma cells; 400,000 compounds, 1.4% hits; AID 1347075; KB-3-1 viability, CellTiter-Glo ATP luminescence, 72 h; Potency, µM (series often up to 46.1 µM), actives largely listed as cytotoxic; further: nearly all actives have a fitted effect of over 60% in size
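Cells are dispensed, compounds pinned in, plates held at 37 °C for 72 h, then CellTiter-Glo is added and luminescence read after 10 minutes. Cell line: parental KB-3-1 in phenol-red-free DMEM, 10% FBS.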
HT1080NT lethal = kills 2HG-producing HT-1080-NT fibrosarcoma cells; HT-1080-NT fibrosarcoma viability, CellTiter-Glo ATP luminescence, 48 h; Potency, µM (titrated, usually from 46.1 µM), for the others: at the top dose activity, negative = less viability, usual class: cytotoxic; 360,000 compounds, 1.6% hits; AID 686970;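 further: NT is the 2HG producing partner of a matched IDH1 knockdown line; 0% = DMSO-treated cells and -100% = media-only wells without cells; nearly all actives have a fitted effect of over 55% in size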
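Toxicity toward the 2HG-producing NT line was scored as %Activity, normalised to DMSO and no-cell wells, from CellTiter-Glo luminescence after 48 hours' treatment.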
DT40 TDP1 no CPT = qHTS for Inhibitors of human tyrosyl-DNA phosphodiesterase 1 (TDP1): qHTS in cells in absence of CPT. Potency, µM (doses to about 46.2 µM), for inactives: top-dose activity change, negative = growth inhibition, most hits filed as inhibitors. 420,000 compounds, 15% hits. DT40 Tdp1-/- hTDP1 cells, no CPT, ATP luminescence, 48 h. AID 686978, 2013; further: nearly all actives have a fitted effect of over 55% in size
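Growth kinetics read by CellTiter-Glo luminescence after ≥48 hr at 37 °C. Cells: DT40 Tdp1-/- stably carrying human TDP1, 400 per well, compound exposure in the absence of CPT (DMSO vehicle).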
KB-V1 cytotox = kills drug-selected multidrug resistant KB-V1 cells; Potency, µM (titrated, usually from 46.1 µM), most hits filed as cytotoxic; KB-V1 MDR cells viability, CellTiter-Glo, 72 h; AID 1347076; 400,000 compounds, 3.4% hits; further: nearly all actives have a fitted effect of over 60% in size
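Compound-treated KB-V1 multidrug-resistant cells, 72 h, 37 degrees C; viability by CellTiter-Glo. Fitted qHTS curves give the values.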
HT1080 IDH1KD tx = toxicity to HT-1080 IDH1 knockdown cells (counter line) | AID 686971 | 360,000 compounds, 2% hits | Potency, µM (series often up to 46.1 µM), without a hit: at the top dose activity, negative = toxicity, actives largely listed as cytotoxic | HT-1080 IDH1 knockdown viability, ATP luminescence, 48 h;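 further: 0% = DMSO wells and -100% = cell-free medium wells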
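Using the IDH1-knockdown HT-1080 line run in the same batch and compound series as the NT line, viability after 48 h at 37 °C was determined by CellTiter-Glo luminescence and expressed as % activity.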
DT40 TDP1 CPT = growth inhibition of DT40 Tdp1-/-;hTDP1 cells with camptothecin (screen for TDP1 inhibitors); chicken DT40 Tdp1-/-;hTDP1 cells + 20 nM CPT, ATP luminescence, 48 h; Potency, µM (series often up to 46.2 µM), for inactives: at the top dose activity change, negative = growth inhibition, most hits filed as inhibitors; 420,000 compounds, 12% hits; further: nearly all actives have a fitted effect of over 55% in size
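Chicken DT40 Tdp1-/- cells stably complemented with human TDP1 were seeded at 400 cells/well in medium containing 20 nM camptothecin, exposed to pin-transferred compounds, and grown at 37 °C for at least 48 hr. Viability was read as ATP luminescence.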
Numbers without * were called inactive; i = inactive; u = inconclusive; x = not tested or not shown; [ ] = dose if it differs, or a comment. The call rests on the fitted dose curve; in most records, active means well fitted curve in the direction sought with a large enough effect; inconclusive means small, poorly fitted or top-dose-only effect, or another doubt; inactive means no such curve, though single readings can be large; an effect the other way counts as inactive or inconclusive. Unless noted, on the % scale 0 is the no-effect control and ±100 the full control effect; potency means the concentration at half of the fitted maximal effect.

SMILES	KB-3-1 cytotox	HT1080NT lethal	DT40 TDP1 no CPT	KB-V1 cytotox	HT1080 IDH1KD tx	DT40 TDP1 CPT
Nc1nc2ccccc2n1C(=O)c1ccco1	i	-6.6%	-10.0%	i	-18.2%	u
COc1cccc(C(O)c2ncc(-c3ccccc3Cl)[nH]2)c1 (stereo not drawn)	i	0.0%	-18.3%	i	-4.0%	u
COc1ccc(C(CCNCc2ccccc2)c2ccc(F)cc2)cc1 (stereo not drawn)	u	u	u	18.4µM*	16.4µM*	u
Cc1ccc2oc(=O)c3cnn(CC(=O)N4CCN(c5ccccc5F)CC4)c3c2c1	i	x	20.6µM*	i	x	u
C[C@](N)(Cc1ccc(O)cc1)C(=O)O	x	x	-10.5%	x	x	2.9%
COc1ccc(CC2(CO)CCN(CC3=Cc4cc(Cl)ccc4OC3)CC2)cc1	u	14.6µM*	6.51µM*	i	23.1µM*	13µM*
Fc1ccc(NC(=S)NC23CN4CN(CN(C4)C2)C3)cc1	i	-2.9%	-18.0%	i	1.9%	u
COc1ccccc1N1CCN(C(=O)c2cc3ccc4ccc(C)[nH]c4c3n2)CC1	i	x	20.6µM*	u	x	u
O=C(NCc1ccc2c(c1)OCO2)c1cc(-c2ccncc2)nc2ccccc12	i	-6.7%	u	u	-0.2%	16.4µM*
CCc1noc(C)c1C(=O)Nc1cc(Cl)ccc1N1CCCC1	i	6.3%	18.4µM*	u	4.8%	u
CCCCNS(=O)(=O)CCNCc1ccco1	i	-3.0%	-9.5%	i	-6.1%	-8.1%
CCOC(=O)c1cc2c(C)n(-c3ccc(OCC)cc3)c(C)c2cc(C(=O)OCC)c1=O	i	17.3%	16.4µM*	u	9.5%	u
NC(c1csc(Nc2ccccn2)n1)C1CCCCC1 (stereo not drawn)	i	-21.3%	16.4µM*	i	u	14.6µM*
COc1ccc(-c2csc3ncn(Cc4ccccc4)c(=O)c23)cc1	i	-6.8%	u	i	-18.6%	u
COc1cccc(N2CCN(C(=O)c3ccccc3SCC(=O)NCc3ccco3)CC2)c1	i	-1.1%	u	i	-1.1%	u
Cc1cnc(-n2ncc(C(=O)N(C)C3CCOC3)c2C)nc1-c1ccc(F)cc1 (stereo not drawn)	x	x	-9.7%	x	x	-2.3%[9.04 µM]
c1csc(Cn2c(-c3cccs3)nc3ccccc32)c1	u	0.9%	-16.7%	20.6µM*	-10.8%	u
CCOC(=O)c1ccc(NC(=O)N2CCN(Cc3cccc(F)c3)CC2)cc1	i	-27.9%	-28.0%	18.4µM*	u	u
CCCNC(=O)c1ccc2c(c1)nc1n2CCCCC1	x	x	-18.3%	x	x	-6.7%
COC(=O)[C@]1(Sc2ccc(OC)cc2)CC(=O)N[C@@H]1c1ccccc1	i	7.4%	18.4µM*	i	-1.3%	u
COc1cccc(NC(=O)Nc2nnc(Cc3ccccc3)s2)c1	i	-21.1%	u	u	-20.3%	u
O=C(Nc1nccs1)c1ccc(Cl)c(S(=O)(=O)N2CCCCC2)c1	u	-14.3%	-24.1%	i	-18.8%	10.2%
Cn1nnnc1SCCNCc1ccc(OCc2ccccc2Cl)cc1	23.1µM*	x	u	u	x	u
CCC(C)NC(=O)c1ccc(-n2c(-c3ccccc3)cc3c2CCCC3)cc1 (stereo not drawn)	x	x	u	x	x	16.4µM*
COCCn1ccc2c(OCC(=O)Nc3cccc(C(F)(F)F)c3)cccc2c1=O	i	x	23.1µM*	i	x	u
SMILES	KB-3-1 cytotox	HT1080NT lethal	DT40 TDP1 no CPT	KB-V1 cytotox	HT1080 IDH1KD tx	DT40 TDP1 CPT
CCOC(=O)N1CCC(Nc2c(OCC)c(=O)c2=O)CC1	i	0.6%	3.2%	u	4.1%	22.8%
Cc1sc(NC(=O)/C=C/c2ccc3c(c2)OCO3)nc1-c1ccccc1	1.3µM*	-10.4%	16.4µM*	2.91µM*	u	14.6µM*
C/C(=N\NC(=S)NC(C)C)c1ccccc1	i	3.9%	u	i	-1.0%	u
CCOc1ccc(-n2c(SCC(=O)Nc3ccccc3OC)nc3c(oc4ccccc43)c2=O)cc1	i	x	u	i	x	u
CC(C)NC(=O)Nc1ccc2c(c1)C(=O)N([C@H](C)CO)C[C@H](C)[C@@H](CN(C)S(=O)(=O)c1ccccc1)OCCCC[C@@H](C)O2	i	2.8%	-8.3%	i	18.9%	-1.2%
CCOc1ccc(NC(=S)Nc2cc(OC)c(Cl)cc2OC)cc1	i	10.0%	u	16.4µM*	6.1%	14.6µM*
CCOc1ccc(NC(=O)CSc2nnc(-c3ccc(OCC)cc3)o2)cc1	i	x	4.0%	u	x	-16.9%
CCCc1nc2ccc(C)cn2c1Cc1cccc(Cl)c1	i	u	16.4µM*	i	u	u
CC(CN)(NS(=O)(=O)c1ccccc1)c1ccccc1 (stereo not drawn)	i	0.5%	-0.9%	i	-4.2%	u
COCCn1c(SCC(=O)c2c(-c3ccccc3)n(C)c3ccccc23)nnc1-c1ccncc1	i	-1.7%	u	u	-7.4%	u
C/C(NC1CCCCC1)=C(/C#N)C(=O)NCCN1CCOCC1	i	12.6%	-13.6%	i	9.5%	-13.5%
COc1ccc(C(=O)C2CCCN(C(=O)c3ccc4nccnc4c3)C2)c(C)c1 (stereo not drawn)	i	8.3%	u	i	12.3%	u
COc1cc(/C=C/c2nc(N)nc(-c3ccccc3O)n2)cc(OC)c1OC	i	-29.4%	10.3µM*	i	-28.2%	u
COc1ccc(C2=NOC(Cn3nc(C(=O)NCc4ccc(OC(F)(F)F)cc4)cc3-c3ccccc3)C2)cc1 (stereo not drawn)	i	5.4%	u	i	0.8%	u
O=C1[C@H](Cc2ccccc2)NCC=CC[C@H](c2ccc(Cl)cc2)N1Cc1ccc(Cl)cc1	u	u	16.4µM*	u	u	23.1µM*
COc1ccc(/C=N/Nc2cc(N3CCCC3)nc(N3CCCC3)n2)cc1	u	13µM*	20.6µM*	u	16.4µM*	20.6µM*
CCCOC(=O)/C(C(N)=NCc1ccccc1)=C(\O)OCCC	u	-4.0%	u	u	u	u

High-throughput results deposited in PubChem BioAssay by National Center for Advancing Translational Sciences (NCATS).
